Each structure is given as a SMILES string. Records with an inconclusive call do not appear. A call without a number means that no potency is given here. Activity calls are given as the source filed them. Calls come from the whole dose curve; as a rule, active = well fitted cell-killing curve with a large enough effect; inconclusive = small, poorly fitted or top-dose-only effect; inactive = no such curve, though single readings can be large or run the other way.
Potency is the fitted concentration of half-maximal effect.

One test in a line: qHTS of pediatric cancer cell lines to identify multiple opportunities for drug repurposing: Primary screen for SK-N-SH cells (AID 1347098). Note: nearly all actives have a fitted effect of over 65% in size. The settings on record: SK-N-SH viability, CellTiter-Glo luminescence, 48 h; series mostly up to 57 µM. The method in brief: (§1)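 Cells (500-1,000/well) rested 5 h, then received compounds for 48 h; metabolically active cells were measured by CellTiter-Glo luminescence. Final concentrations spanned up to 46 µM (MIPE, 11-point) or 0.59 nM-46 µM (NPC, 8-point) in primary screens, 11-point in follow-ups.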
Turning to `COCC1(CO)C(=O)C2CCN1CC2` (stereo not given), the Potency is 1.08 µM (active).
The same measure, in the same setting: as for `O=S(=O)(CC1CS1)c1ccc(Oc2ccccc2)cc1` (stereo not given), the figure is 24.1 µM (active); as for `COc1ccc(CC2NCCc3cc(OC)c(OC)cc32)cc1OC` (stereo not given), “inactive”.
Still for that read-out and setting: the same measure for `COC1=C[C@@H]2[C@@H]3Cc4ccc(OC)c(O)c4[C@]2(CCN3C)CC1=O`: 6.07 µM (active).
For the molecule `CCN1CCN(C(=O)Cc2ccc(Nc3ncc(F)c(Nc4ccc(C(=O)Nc5ccccc5Cl)cc4)n3)cc2)CC1`, the Potency was 21.5 µM (active).
Turning to `CCCN(CCC)c1c([N+](=O)[O-])cc(S(N)(=O)=O)cc1[N+](=O)[O-]`, the Potency was 49.8 µM (active).
As to `O=c1cccc2n1CC1CNC[C@H]2C1`, the Potency was 24.1 µM (active).
For `O=[N+]([O-])c1cc([N+](=O)[O-])c2ccccc2c1`, the Potency entry is “inactive”.
On to `Cc1ccccc1-n1c(Cn2cnc3c(N)ncnc32)nc2cccc(C)c2c1=O`, for which the Potency is 8.57 µM (active).
Take `CC(=Cc1csc(C)n1)[C@@H]1C[C@H]2O[C@]2(C)CCC[C@H](C)[C@@H](O)[C@@H](C)C(=O)C(C)(C)[C@@H](O)CC(=O)O1`: the Potency entry is “inactive”.
For `CCc1c(C(=O)C(N)=O)c2c(OCC(=O)O)cccc2n1Cc1ccccc1`, the Potency entry is “inactive”.
Take `O=C1CCC[C@@H]2[C@H]3CCCN4CCC[C@@H](CN12)[C@@H]34`: the Potency result was “inactive”.
On the same count and under the same terms, the same measure for `CC(=Cc1csc(C)n1)[C@@H]1C[C@H]2O[C@@H]2CCC[C@H](C)[C@@H](O)[C@@H](C)C(=O)C(C)(C)[C@@H](O)CC(=O)O1`: “inactive”; for `CCCCCC[C@H]1C(=O)O[C@H](C)[C@H](NC(=O)c2cccc(NC=O)c2O)C(=O)O[C@@H](C)[C@@H]1OC(=O)CC(C)C`: “inactive”.
On to `c1cc2ccc3cccc4ccc(c1)c2c34`, for which the Potency result is “inactive”.
As to `CC[C@H]1C=CC=CC[C@@H](C)[C@H](O)[C@@](C)(O)C(=O)[C@@H](C)[C@H](O)[C@@H](C)C(=O)[C@@H](C)[C@H](O)[C@@H](C)C=CC(=O)O[C@@H]2[C@@H](C)[C@H](CC1)O[C@]1(CC[C@H](C)[C@H](C[C@@H](C)O)O1)[C@H]2C`, the Potency result is “inactive”.
As to `C[C@H]1CCCC=CC2C[C@H](O)C[C@@H]2[C@H](O)C=CC(=O)O1` (stereo not given in full), the Potency is 0.001 µM (active).

A further test is described as follows: qHTS of pediatric cancer cell lines to identify multiple opportunities for drug repurposing: Primary screen for NB1643 cells (AID 1347099). Note: nearly all actives have a fitted effect of over 50% in size. The settings on record: NB1643 neuroblastoma viability, CellTiter-Glo luminescence, 48 h; series mostly up to 46 µM. In outline: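 Cells seeded at 500-1,000 cells/well in growth media, rested 5 hours at 37 degrees C, 5% CO2, then dosed; MIPE compounds at 11-point (from 0.78 nM) and NPC at 8-point (from 0.59 nM) final concentrations. Viability by CellTiter-Glo luminescence after 48 hours.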
With `COCC1(CO)C(=O)C2CCN1CC2` (stereo not given), the Potency was 5.9 µM (active).
Same read-out and setting: as for `O=S(=O)(CC1CS1)c1ccc(Oc2ccccc2)cc1` (stereo not given), the figure is 18.7 µM (active); as for `CCCCCCCCc1ccc(O)cc1`, “inactive”; as for `COC1=C[C@@H]2[C@@H]3Cc4ccc(OC)c(O)c4[C@]2(CCN3C)CC1=O`, 5.9 µM (active).
On the same count and under the same terms, as for `CC(C)Oc1cccc(NC(=O)c2ccccc2C(F)(F)F)c1`, the entry is “inactive”.
On the same count and under the same terms, the same measure for `CCN1CCN(C(=O)Cc2ccc(Nc3ncc(F)c(Nc4ccc(C(=O)Nc5ccccc5Cl)cc4)n3)cc2)CC1`: 5.9 µM (active).
For `CC(=O)N(C)c1cccc(-c2ccnc3c(C(=O)c4cccs4)cnn23)c1`, the Potency entry was “inactive”.
The same measure, in the same setting: the same measure for `CCCN(CCC)c1c([N+](=O)[O-])cc(S(N)(=O)=O)cc1[N+](=O)[O-]`: 48.6 µM (active); for `O=c1cccc2n1CC1CNC[C@H]2C1`: 5.9 µM (active); for `O=[N+]([O-])c1cc([N+](=O)[O-])c2ccccc2c1`: “inactive”.
In the case of `Cc1ccccc1-n1c(Cn2cnc3c(N)ncnc32)nc2cccc(C)c2c1=O`, the Potency is 0.59 µM (active).
Same read-out and setting: as for `CC(=Cc1csc(C)n1)[C@@H]1C[C@H]2O[C@]2(C)CCC[C@H](C)[C@@H](O)[C@@H](C)C(=O)C(C)(C)[C@@H](O)CC(=O)O1`, the entry is “inactive”; as for `CC(C)[C@]12O[C@@H]1[C@@H]1O[C@]13[C@]1(O[C@H]1C[C@@H]1C4=C(CC[C@@]13C)C(=O)OC4)[C@H]2O`, “inactive”; as for `CCc1c(C(=O)C(N)=O)c2c(OCC(=O)O)cccc2n1Cc1ccccc1`, “inactive”.
As to `O=C1CCC[C@@H]2[C@H]3CCCN4CCC[C@@H](CN12)[C@@H]34`, the Potency entry is “inactive”.
For the molecule `CC(=O)O[C@@]12CO[C@H]1C[C@H](O)[C@@]1(C)C(=O)[C@H](O)C3=C(C)[C@@H](O)C[C@@](O)([C@@H](OC(=O)c4ccccc4)[C@@H]21)C3(C)C`, the Potency entry was “inactive”.
Still for that read-out and setting: the same measure for `CCCCCC[C@H]1C(=O)O[C@H](C)[C@H](NC(=O)c2cccc(NC=O)c2O)C(=O)O[C@@H](C)[C@@H]1OC(=O)CC(C)C`: 23.5 µM (active); for `c1cc2ccc3cccc4ccc(c1)c2c34`: “inactive”; for `C[C@H]1CCCC=CC2C[C@H](O)C[C@@H]2[C@H](O)C=CC(=O)O1` (stereo not given in full): 0.001 µM (active).

A further test is described as follows: qHTS of pediatric cancer cell lines to identify multiple opportunities for drug repurposing: Primary screen for LAN-5 cells (AID 1347100). Particulars: LAN-5 neuroblastoma viability, CellTiter-Glo luminescence, 48 h; series mostly up to 46 µM. The method in brief:
as §1
Background: Quantitative high-throughput screening tests each substance at several concentrations.
Regarding `COCC1(CO)C(=O)C2CCN1CC2` (stereo not given), the Potency was 0.833 µM (active).
Turning to `O=S(=O)(CC1CS1)c1ccc(Oc2ccccc2)cc1` (stereo not given), the Potency was 23.5 µM (active).
For `COc1ccc(CC2NCCc3cc(OC)c(OC)cc32)cc1OC` (stereo not given), the Potency result was “inactive”.
The same measure, in the same setting: as for `CCN1CCN(C(=O)Cc2ccc(Nc3ncc(F)c(Nc4ccc(C(=O)Nc5ccccc5Cl)cc4)n3)cc2)CC1`, the figure is 0.469 µM (active); as for `CC(=O)N(C)c1cccc(-c2ccnc3c(C(=O)c4cccs4)cnn23)c1`, “inactive”.
As for `O=C(N[C@@H](COc1ccc2[nH]c(=O)[nH]c2c1)c1ccccc1)c1cccn(Cc2ccc(F)c(F)c2)c1=O`, the Potency entry was “inactive”.
As for `O=c1cccc2n1CC1CNC[C@H]2C1`, the Potency is 2.96 µM (active).
On the same count and under the same terms, as for `O=[N+]([O-])c1cc([N+](=O)[O-])c2ccccc2c1`, the entry is “inactive”; as for `O=[N+]([O-])c1c2ccccc2cc2ccccc12`, “inactive”; as for `Cc1ccccc1-n1c(Cn2cnc3c(N)ncnc32)nc2cccc(C)c2c1=O`, 0.264 µM (active).
As for `CC(=Cc1csc(C)n1)[C@@H]1C[C@H]2O[C@]2(C)CCC[C@H](C)[C@@H](O)[C@@H](C)C(=O)C(C)(C)[C@@H](O)CC(=O)O1`, the Potency was 0.001 µM (active).
In the case of `CC(C)[C@]12O[C@@H]1[C@@H]1O[C@]13[C@]1(O[C@H]1C[C@@H]1C4=C(CC[C@@]13C)C(=O)OC4)[C@H]2O`, the Potency entry is “inactive”.
With `CCc1c(C(=O)C(N)=O)c2c(OCC(=O)O)cccc2n1Cc1ccccc1`, the Potency result was “inactive”.
As to `O=C1CCC[C@@H]2[C@H]3CCCN4CCC[C@@H](CN12)[C@@H]34`, the Potency result is “inactive”.
Turning to `CC(=O)O[C@@]12CO[C@H]1C[C@H](O)[C@@]1(C)C(=O)[C@H](O)C3=C(C)[C@@H](O)C[C@@](O)([C@@H](OC(=O)c4ccccc4)[C@@H]21)C3(C)C`, the Potency is 2.64 µM (active).
In the case of `CC(=Cc1csc(C)n1)[C@@H]1C[C@H]2O[C@@H]2CCC[C@H](C)[C@@H](O)[C@@H](C)C(=O)C(C)(C)[C@@H](O)CC(=O)O1`, the Potency was 0.001 µM (active).
Consider `c1cc2ccc3cccc4ccc(c1)c2c34`, for which the Potency result is “inactive”.
As for `CC[C@H]1C=CC=CC[C@@H](C)[C@H](O)[C@@](C)(O)C(=O)[C@@H](C)[C@H](O)[C@@H](C)C(=O)[C@@H](C)[C@H](O)[C@@H](C)C=CC(=O)O[C@@H]2[C@@H](C)[C@H](CC1)O[C@]1(CC[C@H](C)[C@H](C[C@@H](C)O)O1)[C@H]2C`, the Potency is 18.7 µM (active).
For the molecule `C[C@H]1CCCC=CC2C[C@H](O)C[C@@H]2[C@H](O)C=CC(=O)O1` (stereo not given in full), the Potency is 0.001 µM (active).

(Values after PubChem BioAssay (NCATS).)
